The supplement of paper PMC3545927
This is one part of the list. The hit rate among all sequences tested is not known here.

Molecular target: furin, P09958
Test: furin cleavage Z-score vs untreated control; higher = more cleavage, active = 3.5 or more, inactive = 1 or less, 8 variable residues between constant flanks
How it was run: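 Sequencing of released DNA, tagged with adapters by PCR, gave read counts used as abundance. That DNA was freed when purified furin cut N-terminally bead-bound 8-mer peptides fused to a cDNA oligonucleotide, in 0.01 ml reactions at 1:10 enzyme:substrate in 50 mM HEPES pH 7.5 with CaCl2 and NaCl, lasting 7.5, 15 or 30 min. The cleavage Z-score was the lowess-adjusted log count versus furin-free reactions, scaled by median absolute deviation.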

Sequence of furin, P09958 (P09958 whole entry): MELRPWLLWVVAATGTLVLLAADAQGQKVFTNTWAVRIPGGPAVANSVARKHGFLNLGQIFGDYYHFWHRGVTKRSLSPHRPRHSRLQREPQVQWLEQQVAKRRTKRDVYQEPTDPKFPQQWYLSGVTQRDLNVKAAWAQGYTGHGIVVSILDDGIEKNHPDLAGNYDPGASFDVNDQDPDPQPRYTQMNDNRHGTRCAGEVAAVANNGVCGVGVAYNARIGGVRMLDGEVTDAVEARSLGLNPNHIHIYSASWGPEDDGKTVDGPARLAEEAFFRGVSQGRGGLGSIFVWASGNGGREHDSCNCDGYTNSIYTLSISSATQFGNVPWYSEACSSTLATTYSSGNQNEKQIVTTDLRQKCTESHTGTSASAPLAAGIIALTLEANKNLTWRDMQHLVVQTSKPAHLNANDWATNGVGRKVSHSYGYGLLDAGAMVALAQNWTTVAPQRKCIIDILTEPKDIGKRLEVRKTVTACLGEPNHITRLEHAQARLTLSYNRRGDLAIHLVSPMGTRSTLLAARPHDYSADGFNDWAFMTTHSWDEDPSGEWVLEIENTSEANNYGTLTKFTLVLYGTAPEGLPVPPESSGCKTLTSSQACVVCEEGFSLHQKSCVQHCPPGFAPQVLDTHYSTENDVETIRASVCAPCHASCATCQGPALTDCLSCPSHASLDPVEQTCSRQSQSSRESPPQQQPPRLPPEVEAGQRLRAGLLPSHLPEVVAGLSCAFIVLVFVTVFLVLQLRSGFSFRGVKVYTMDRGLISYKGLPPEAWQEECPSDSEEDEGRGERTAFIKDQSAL

Sequence	furin cleavage Z-score (7.5 min)	furin cleavage Z-score (15 min)	furin cleavage Z-score (30 min)
CAFAPPCKPLAGNASASA [HC1227]	-0.328 (inactive)	-1.28 (inactive)	-1.52 (inactive)
CAMIAGAHWGAGNASASA [HC334]	-0.899 (inactive)	-0.615 (inactive)	-0.232 (inactive)
CAALVMAQLLAGNASASA [HC326]	0.829 (inactive)	0.666 (inactive)	-0.00652 (inactive)
CAHFKRTRRSAGNASASA [FS-1532]	10.4 (active)	10.2 (active)	8.6 (active)
CARTGRACECAGNASASA [FS-2464]	-0.465 (inactive)	0.257 (inactive)	0.474 (inactive)
CAVTRRKGRCAGNASASA [FS-1294]	3.46	5.29 (active)	5.86 (active)
CAALLRTRRSAGNASASA [FS-972]	8.62 (active)	7.98 (active)	4.19 (active)
CAALVRTRRCAGNASASA [FS-214]	5.77 (active)	6.03 (active)	5.43 (active)
CAALVVGVVCAGNASASA [HC1106]	-0.352 (inactive)	-0.584 (inactive)	-0.588 (inactive)
CAVTRHADVIAGNASASA [HC727]	-0.38 (inactive)	1	-0.771 (inactive)
CATALNCNDSAGNASASA [HC373]	-0.291 (inactive)	1.13	-0.956 (inactive)
CADPNIRTGVAGNASASA [HC798]	-0.151 (inactive)	0.395 (inactive)	0.163 (inactive)
CATTPCKGSWAGNASASA [HC71]	1.27	0.748 (inactive)	0.0767 (inactive)
CAMEECSQHNAGNASASA [HC1781]	1.41	1.49	0.115 (inactive)
CATTPCSGGWAGNASASA [HC1916]	-1.1 (inactive)	-1.09 (inactive)	-1.17 (inactive)
CARLCRKRRCAGNASASA [FS-1478]	5.9 (active)	6.48 (active)	7.28 (active)
CAMPKKTRRSAGNASASA [FS-1140]	9.94 (active)	11.9 (active)	9.14 (active)
CARLASCRPLAGNASASA [HC388]	-0.427 (inactive)	-1.06 (inactive)	-2.04 (inactive)
CARAGRSKGTAGNASASA [FU10]	1.67	1.52	0.0134 (inactive)
CARAGRSGKEAGNASASA [FS-1990]	0.457 (inactive)	0.0281 (inactive)	-1.58 (inactive)
CARIKRRKSLAGNASASA [FS-2953]	2.28	3.44	5 (active)
CAPLKRSMSLAGNASASA [FS-2875]	2.28	0.41 (inactive)	0.484 (inactive)

Sequence	furin cleavage Z-score (7.5 min)	furin cleavage Z-score (15 min)	furin cleavage Z-score (30 min)
CARAGRSKRTAGNASASA [FS-486]	10.8 (active)	9.36 (active)	7.48 (active)
CAGITGDNTTAGNASASA [HC1340]	0.448 (inactive)	-1.88 (inactive)	-0.26 (inactive)
CAWISSECTTAGNASASA [HC1142]	-0.663 (inactive)	-0.247 (inactive)	0.84 (inactive)
CARAGRACEGAGNASASA [FS-2882]	0.299 (inactive)	-0.431 (inactive)	0.946 (inactive)
CARAGRSAPLAGNASASA [FS-2883]	2.27	5.01 (active)	3.82 (active)
CARKKKRQSLAGNASASA [FS-2153]	0.376 (inactive)	0.239 (inactive)	0.449 (inactive)
CARIKRGNTTAGNASASA [FS-2952]	4.9 (active)	5.56 (active)	4.43 (active)
CALLLAVFGPAGNASASA [HC606]	-1.28 (inactive)	-0.292 (inactive)	0.343 (inactive)
CAVVCCVMSYAGNASASA [HC103]	-1.06 (inactive)	-0.0414 (inactive)	-1.47 (inactive)
CARKSRWAKLAGNASASA [FS-2982]	-0.417 (inactive)	0.0632 (inactive)	3.23
CARIKRQHSSAGNASASA [FS-1898]	4.55 (active)	5.06 (active)	4.01 (active)
CARLKRLCSSAGNASASA [FS-2990]	0.399 (inactive)	-0.446 (inactive)	0.202 (inactive)
CARVWRATSSAGNASASA [FS-2110]	1.3	0.783 (inactive)	0.938 (inactive)
CAPRSRARKLAGNASASA [FS-842]	0.0836 (inactive)	1.96	-0.483 (inactive)
CARIKRSAPLAGNASASA [FS-2954]	11.4 (active)	11.4 (active)	10.2 (active)
CASTPCSAPLAGNASASA [HC2559]	-0.781 (inactive)	0.424 (inactive)	0.232 (inactive)
CARIKRSRKLAGNASASA [FS-3156]	7.25 (active)	9.58 (active)	9.07 (active)
CATFYGMWPLAGNASASA [HC555]	-1.22 (inactive)	-0.0659 (inactive)	1.29
CAEREVPCHRAGNASASA [HC2432]	0.541 (inactive)	0.603 (inactive)	1.7
CAEYVVLLFLAGNASASA [HC519]	-0.402 (inactive)	0.168 (inactive)	-0.326 (inactive)
CACFAWYLKGAGNASASA [HC547]	-1.21 (inactive)	-0.696 (inactive)	0.991 (inactive)
